Inconclusive results are not listed. The source made the active and inactive calls. The call rests on the fitted dose curve; in most records, active means well fitted inhibition curve with a large enough effect in the signal ratio in the repeat runs, with a control signal flat; inconclusive means weak or mixed curves, or effect the other way; inactive means flat fitted curve, though single readings scatter; the % refers to the signal ratio.

These results are taken from PubChem BioAssay (Tox21).
On the % scale 0 is the no-effect control and ±100 the full control effect; potency means the concentration at half of the fitted maximal effect.

The target in this assay is D(2) dopamine receptor (Homo sapiens) (UniProt P14416). Nature of the assay: Dopamine D2 receptor (DRD2) small molecule antagonists, cell-based qHTS assay (AID 1963595). Particulars: HEK293-DRD2 cAMP HTRF antagonist mode; series mostly up to 92.4 µM; activity change, negative = inhibition: at the top concentration. From the text: National Center for Advancing Translational Sciences [NCATS]
Chain of D(2) dopamine receptor (Homo sapiens) (P14416 whole entry, looked up): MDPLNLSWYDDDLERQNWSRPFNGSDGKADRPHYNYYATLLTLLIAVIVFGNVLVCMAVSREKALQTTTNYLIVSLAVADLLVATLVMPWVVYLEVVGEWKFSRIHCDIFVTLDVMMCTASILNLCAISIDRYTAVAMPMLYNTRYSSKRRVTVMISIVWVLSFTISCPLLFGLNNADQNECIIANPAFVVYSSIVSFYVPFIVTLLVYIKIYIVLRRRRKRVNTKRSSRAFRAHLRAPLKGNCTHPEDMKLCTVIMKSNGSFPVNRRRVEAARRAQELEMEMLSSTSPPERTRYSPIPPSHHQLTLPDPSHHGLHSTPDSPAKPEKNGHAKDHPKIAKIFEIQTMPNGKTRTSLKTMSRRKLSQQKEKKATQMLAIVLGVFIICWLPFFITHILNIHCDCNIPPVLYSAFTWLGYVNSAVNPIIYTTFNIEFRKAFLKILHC
Division of Preclinical Innovation [DPI]
U.S. Environmental Protection Agency [EPA]
National Institutes of Environmental Health Sciences [NIEHS]
National Toxicology Program [NTP]
U.S. Food and Drug Administration [FDA]
DRD2 is the D2 subtype of the dopamine receptor, which is coupled to Gi subtype of G protein-coupled receptor. This G protein-coupled receptor inhibits adenylyl cyclase activity. The DRD2-HEK293 cell line stably expressing D2 dopamine receptor can be used for screening agonists and antagonists of interactions between D2 and its ligands. The Hek293-DRD2 cAMP assay is based on HTRF technology. It measures changes of cAMP accumulation in response to Gi coupled GPCR activation or inhibition.
Tox21 Assay Protocol Summary:
DRD2-Hek293 cells were dispensed at 600 cells/3uL/well in 1536-well white plates using a Multidrop Dispenser. After the assay plates were incubated at a 37 C/5% CO2 incubator for 24 h, 1 uL of Ro20-1724 at final concentration of 0.1 mM was transferred to the assay plate by a Flying Reagent Dispenser. Following Ro20-1724 addition, 23 nL of compound dissolved in DMSO, positive controls or DMSO only was added to the assay plates via Wako pintool station. The assay plates were incubated at room temperature for 10 min. Next, 1 uL of mixture of NKH477 (final concentration at 200 nM) and quinpirole (final concentration at 12 nM) was added into the plates. After the assay plates were incubated at room temperature for an additional 30 min, 2.5 ul/well of cAMP-d2 and 2.5 ul/well of anti-cAMP-cryptate were added respectively into the assay plates using a Flying Reagent Dispenser. The plates were incubated at room temperature for 1 h. The fluorescence intensity in the plates was measured at 340 nm excitation and 665 & 620 nm emission by an Envision plate reader.
For orientation: In qHTS, concentration-response curves come from the screen itself.
As to `CC(=O)[O-].CC(=O)[O-].[Co+2]`, the “activity change, negative = inhibition” value is 3.77% (inactive).

As for `CCC1(c2cccc(O)c2)CCCCN(C)C1` (stereo not given), the “activity change, negative = inhibition” value was -0.185% [at 42.5 µM] (inactive).

Take `Clc1ccccc1N1CCNCC1`: the “activity change, negative = inhibition” value was -9.47% [at 42.5 µM] (inactive).

As for `CCOP(=O)(OCC)Oc1nc(Cl)c(Cl)cc1Cl`, the “activity change, negative = inhibition” value is 24.8% (inactive).

`O=C(O)c1cccc(Cl)c1`: the “activity change, negative = inhibition” value is -1.1% (inactive).

Consider `c1ccc2c(c1)cc1ccc3cccc4ccc2c1c34`, for which the “activity change, negative = inhibition” value was -5.36% (inactive).

`CN1CCC(O)(c2ccc(F)cc2)C(C(=O)c2ccc(F)cc2)C1` (stereo not given): the “activity change, negative = inhibition” value is 6.03% [at 42.5 µM] (inactive).

Consider `CCOP(=O)(N=C1SCCS1)OCC`, for which the “activity change, negative = inhibition” value is -1.76% (inactive).

`CC(C)[N+](=O)[O-]`: the “activity change, negative = inhibition” value was 13.6% (inactive).

Turning to `C=CC(=O)OCCCCOC(=O)C=C`, the “activity change, negative = inhibition” value was -5.06% (inactive).

On to `NC1=NC(=O)C(c2ccccc2)O1` (stereo not given), for which the “activity change, negative = inhibition” value is 14.7% [at 42.5 µM] (inactive).

Consider `CC(C(O)c1ccccc1)N(C)C/C=C/c1ccccc1` (stereo not given), for which the “activity change, negative = inhibition” value was -23.5% [at 42.5 µM] (inactive).

In the case of `CN1C(=O)CN=C(c2ccccc2)c2cc([N+](=O)[O-])ccc21`, the “activity change, negative = inhibition” value was 0.609% [at 42.5 µM] (inactive).

In the case of `Clc1ccc2ccccc2c1`, the “activity change, negative = inhibition” value is 6.11% (inactive).

As for `O=C=Nc1ccc(Cl)cc1`, the “activity change, negative = inhibition” value was -1.53% (inactive).

`CCC1(C2=NCCN2)Cc2ccccc2O1` (stereo not given): the “activity change, negative = inhibition” value is -5.54% [at 42.5 µM] (inactive).

For `COC(=O)/C=C(\C)OP(=O)(OC)OC`, the “activity change, negative = inhibition” value was 3.74% (inactive).

As to `CC1(C)C(/C=C(\Cl)C(F)(F)F)C1C(=O)OC(C#N)c1cccc(Oc2ccccc2)c1` (stereo not given), the “activity change, negative = inhibition” value is -1.07% (inactive).

With `Cc1ccccc1C(=O)Nc1cccc(OC(C)C)c1`, the “activity change, negative = inhibition” value was -2.15% (inactive).

Turning to `COP(=S)(OC)Oc1ccc([N+](=O)[O-])c(C)c1`, the “activity change, negative = inhibition” value was 4.01% (inactive).

With `COc1cc(CC(C)N)cc2c1OCO2` (stereo not given), the “activity change, negative = inhibition” value is 0.113% (inactive).

Regarding `Clc1cc(Cl)c(-c2cc(Cl)c(Cl)cc2Cl)cc1Cl`, the “activity change, negative = inhibition” value is -0.716% [at 42.5 µM] (inactive).

`O=C(NC(=O)c1c(F)cccc1F)Nc1ccc(OC(F)(F)C(F)OC(F)(F)F)c(Cl)c1` (stereo not given): the “activity change, negative = inhibition” value is 2.11% [at 42.5 µM] (inactive).

On to `CC(Oc1cccc(Cl)c1)C(=O)O` (stereo not given), for which the “activity change, negative = inhibition” value was 11.5% (inactive).

As to `CCOc1cc(OP(=S)(OC)OC)nc(CC)n1`, the “activity change, negative = inhibition” value is -1.25% (inactive).

For the compound `Nc1ccc(N=Nc2ccccc2)cc1`, the “activity change, negative = inhibition” value is 5.55% (inactive).

With `COc1ccc(C=O)cc1O`, the “activity change, negative = inhibition” value is -5.14% (inactive).

As to `CCOP(=S)(NC(C)C)Oc1ccccc1C(=O)OC(C)C` (stereo not given), the “activity change, negative = inhibition” value was -12.6% (inactive).

As to `C=CC(=O)OCCCCO`, the “activity change, negative = inhibition” value is 0.19% (inactive).

Turning to `ClC(Cl)C(Cl)(Cl)Cl`, the “activity change, negative = inhibition” value is 6.51% (inactive).

Regarding `CCC1(c2ccccc2)C(=O)N=C(O)NC1=O` (stereo not given), the “activity change, negative = inhibition” value was 12.7% (inactive).

Turning to `O=C1NCN(c2ccccc2)C12CCN(CCCOc1ccc(F)cc1)CC2`, the Potency was 0.106 µM (active).

Regarding `COC1=CC(=O)O[C@@H](/C=C/c2ccccc2)C1`, the “activity change, negative = inhibition” value was 2.02% (inactive).

For the compound `C=CC(=O)OCC(COC(=O)C=C)(COC(=O)C=C)COC(=O)C=C`, the Potency is 54.5 µM (active).

For the compound `NCC1(CC(=O)O)CCCCC1`, the “activity change, negative = inhibition” value was 1.76% [at 42.5 µM] (inactive).

As to `O=C1CN2CCOC2(c2ccccc2Cl)c2cc(Cl)ccc2N1` (stereo not given), the “activity change, negative = inhibition” value is -6.4% [at 42.5 µM] (inactive).

As to `ClCBr`, the “activity change, negative = inhibition” value was 14.5% (inactive).

Take `COc1cc(CC(C)N)c(OC)cc1Br` (stereo not given): the “activity change, negative = inhibition” value was -3.48% (inactive).

Take `CCN1CCC2(CC1)COc1cc3c(cc12)N(C(=O)c1ccc(-c2ccc(-c4nnc(C)o4)cc2C)cc1)CC3`: the “activity change, negative = inhibition” value is -3.48% (inactive).

`CCS(=O)(=O)CCSP(=O)(OC)OC`: the “activity change, negative = inhibition” value is -0.284% (inactive).
